Measurements published in PubChem BioAssay (EPA / NIEHS).
Records with an inconclusive call do not appear. Activity calls are given as the source filed them. The calls were made as follows, unless noted: active = hit-call score of the fitted dose curve at least 0.9, where 1 is the maximum; inactive = score below 0.9.

How the values were obtained:
[1] = ATG_M_32_TRANS: Attagene TRANS-FACTORIAL HepG2 Assay for M32 Transcription Factor (Internal Marker) (AID 2282984; active = hit-call score of the fitted dose curve at least 0.9, where 1 is the maximum); conditions: HepG2 Attagene TRANS M32 internal marker reporter
How it was run: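 HepG2 cells transiently transfected with GAL4-UAS reporter units, dosed for 24 hours. Reporter mRNA quantified by RT-PCR, 6-FAM labelling, HpaI digestion and capillary electrophoresis; internal-marker signal fitted upward relative to DMSO.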

[2] = target: Nuclear receptor subfamily 4 group A member 2 (Homo sapiens) (UniProt P43354); experiment: ATG_NURR1_TRANS: Attagene TRANS-FACTORIAL HepG2 Assay for human Nuclear Receptor Related Protein 1 (NURR1) (AID 2282985; active = hit-call score of the fitted dose curve at least 0.9, where 1 is the maximum); conditions: HepG2 Attagene TRANS reporter, mRNA readout
How it was run: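 HepG2 cells transiently transfected with NURR1-Gal4 chimera and GAL4-UAS reporter units; after 24 hr compound exposure, reporter mRNA quantified by RT-PCR and capillary electrophoresis; gain of signal fitted against DMSO.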

[3] = target: Transcriptional activator Myb (Homo sapiens) (UniProt P10242); experiment: ATG_Myb_CIS: Attagene CIS-FACTORIAL HepG2 Assay for human Myeloblastosis (Myb) Proto-Oncogene Transcription Factor (AID 2282986); conditions: HepG2 Attagene CIS-FACTORIAL Myb reporter transcription; actives raise or lower the signal
How it was run: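 Reporter transcript levels, quantified by fluorescent RT-PCR and capillary electrophoresis, serve as the read-out. Transfected HepG2 cells carrying cis-promoter reporter units are dosed for 24 hours, and curves are fitted bidirectionally against DMSO controls.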

[4] = target: Nuclear respiratory factor 1 (Homo sapiens) (UniProt Q16656); experiment: ATG_NRF1_CIS: Attagene CIS-FACTORIAL HepG2 Assay for human Nuclear Respiratory Factor 1 (NRF1) Orphan Gene (AID 2282987); conditions: HepG2 NRF1 cis-element reporter, Attagene multiplex; actives raise or lower the signal
How it was run: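 Multiplexed cis-reporter assay, HepG2 cells, 24 h treatment. Total RNA → oligo(dT) RT → PCR with reporter-specific primers → 6-FAM primer extension → HpaI cut → CE. Bidirectional fit vs DMSO.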

[5] = ATG_M_61_TRANS: Attagene TRANS-FACTORIAL HepG2 Assay for M61 Transcription Factor (Internal Marker) (AID 2282988); conditions: HepG2 Attagene TRANS M61 internal marker reporter
How it was run: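 Background-control reporter transcript, measured after 24 h chemical exposure of transiently transfected HepG2 cells carrying multiple GAL4-UAS reporter units. Read-out by RT-PCR with 6-FAM primer extension and capillary electrophoresis, gain of signal versus DMSO.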

[6] = ATG_NFI_CIS: Attagene CIS-FACTORIAL HepG2 Assay for human Nuclear Factor I (NFI) (AID 2282989); conditions: HepG2 cis-regulatory reporter, NFI response element transcription; actives raise or lower the signal
How it was run: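 Reporter transcription driven by endogenous transcription factors in HepG2 cells; 24 h treatment. Quantitation by labelled RT-PCR fragments on capillary electrophoresis, gain- or loss-of-signal relative to DMSO.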

[7] = target: Myc proto-oncogene protein (Homo sapiens) (UniProt P01106); experiment: ATG_Myc_CIS: Attagene CIS-FACTORIAL HepG2 Assay for human Myelocytomatosis (Myc) Proto-Oncogene Transcription Factor (AID 2282990); conditions: HepG2, Attagene cis-reporter transcription factor activity; actives raise or lower the signal
How it was run: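 Fluorescence intensity of reporter-specific cDNA fragments, separated by capillary electrophoresis, gives the signal. Transfected HepG2 cells carrying cis-promoter reporter constructs are incubated with compound for 24 h; DMSO serves as baseline.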

[8] = ATG_NF_kB_CIS: Attagene CIS-FACTORIAL HepG2 Assay for human Nuclear Factor Kappa B (NF-kB) (AID 2282991); conditions: HepG2 Attagene cis-factorial NF-kB reporter mRNA; actives raise or lower the signal
How it was run: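 Transient MRTU transfection of human HepG2 liver cells → 24 h chemical exposure → total RNA, oligo(dT) RT → PCR, 6-FAM primer extension, HpaI digest 2 h 37 C → CE fragment analysis. Bidirectional fitting, DMSO negative control.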

[9] = ATG_NRF2_ARE_CIS: Attagene CIS-FACTORIAL HepG2 Assay for human Nuclear Factor Erythroid 2 Related Factor 2 (NFR2) response to Antioxidant Response Elements (ARE) (AID 2282992); conditions: HepG2 Attagene ARE/NRF2 reporter, transcription factor activity; actives raise or lower the signal;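 as to AC50: reporter mRNA level measured by RT-PCR and capillary electrophoresis fluorescence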
How it was run: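 Transient MRTU transfection of HepG2; 24 h compound exposure; TriZol RNA, RT with oligo(dT), PCR, 6-FAM primer extension, HpaI cut, CE. Bidirectional fit vs DMSO.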

[10] = ATG_Oct_MLP_CIS: Attagene CIS-FACTORIAL HepG2 Assay for human Octamer-Binding Transcription Factor (Oct) (AID 2282993); conditions: HepG2 Attagene cis-factorial Oct reporter, mRNA; actives raise or lower the signal
How it was run: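 Transfected HepG2 cells, 24 h treatment. Reporter mRNA quantified by RT-PCR–capillary electrophoresis; bidirectional fitting against DMSO.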

[11] = target: Cellular tumor antigen p53 (Homo sapiens) (UniProt P04637); experiment: ATG_p53_CIS: Attagene CIS-FACTORIAL HepG2 Assay for human p53 Transcription Factor (AID 2282994); conditions: HepG2 p53 cis-element reporter, Attagene mRNA; actives raise or lower the signal
How it was run: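 HepG2, transient MRTU transfection (cis promoter elements, endogenous TFs); 24 h dosing; RNA isolation, RT-PCR, 6-FAM primer extension, HpaI digest, CE fluorescence; bidirectional fit vs DMSO.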

[12] = target: human Peroxisome Proliferator-activated Receptor alpha (PPARa), PPARA (gene 5465) (UniProt Q07869); experiment: ATG_PPARa_TRANS: Attagene TRANS-FACTORIAL HepG2 Assay for human Peroxisome Proliferator-activated Receptor alpha (PPARa) (AID 2283001; active = hit-call score of the fitted dose curve at least 0.9, where 1 is the maximum)
How it was run: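 HepG2 cells transiently transfected with multiplexed GAL4-UAS reporters driven by exogenous chimeric NR-Gal4 proteins; reporter mRNA measured after 24 h dosing. Read-out by RT-PCR, 6-FAM labelling, HpaI digestion and capillary electrophoresis; gain of signal versus DMSO.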

[13] = ATG_M_06_TRANS: Attagene TRANS-FACTORIAL HepG2 Assay for M06 Transcription Factor (Internal Marker) (AID 2282983; active = hit-call score of the fitted dose curve at least 0.9, where 1 is the maximum); conditions: HepG2 Attagene TRANS M06 internal marker reporter
How it was run: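 HepG2 cells transiently transfected with GAL4-UAS multiple reporter units, dosed 24 h. Reporter RNA reverse-transcribed, PCR-amplified, 6-FAM-labeled, HpaI-digested and quantified by capillary electrophoresis; this internal-marker signal fitted upward relative to DMSO.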

[14] = BSK_3C_TissueFactor: BioMAP Diversity Plus: 3C Assay for Tissue Factor Biomarker Activity (AID 2282997); conditions: BioMAP 3C HUVEC, tissue factor biomarker readout; actives raise or lower the signal
How it was run: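 HUVEC were treated 24 h, then surface tissue factor measured by ELISA and fitted bidirectionally against DMSO. Parallel SRB total-protein staining assessed overt cytotoxicity at the same time point.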

[15] = BSK_3C_uPAR: BioMAP Diversity Plus: 3C Assay for Urokinase-type plasminogen activator receptor (uPAR) Biomarker Activity (AID 2282998); conditions: BioMAP 3C HUVEC, uPAR biomarker ELISA; actives raise or lower the signal
How it was run: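 Readout: ELISA for surface uPAR. System: human umbilical vein endothelial primary cells, 24 h after chemical exposure. Analysis: bidirectional fit, DMSO baseline.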

[16] = BSK_3C_VCAM1: BioMAP Diversity Plus: 3C Assay for Vascular cell adhesion molecule 1 (VCAM1) Biomarker Activity (AID 2282999); conditions: BioMAP 3C HUVEC, VCAM1 ELISA, cytokine-stimulated; actives raise or lower the signal
How it was run: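 Human umbilical vein endothelial cells (3C system), biomarker read by ELISA 24 h after dosing; bidirectional fit against DMSO baseline. Cytotoxicity tracked by SRB total-protein staining in parallel cultures at biomarker time.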

Measured: AC50

Sequence of Nuclear receptor subfamily 4 group A member 2 (Homo sapiens) (P43354 whole entry, looked up, the tested form may be a part): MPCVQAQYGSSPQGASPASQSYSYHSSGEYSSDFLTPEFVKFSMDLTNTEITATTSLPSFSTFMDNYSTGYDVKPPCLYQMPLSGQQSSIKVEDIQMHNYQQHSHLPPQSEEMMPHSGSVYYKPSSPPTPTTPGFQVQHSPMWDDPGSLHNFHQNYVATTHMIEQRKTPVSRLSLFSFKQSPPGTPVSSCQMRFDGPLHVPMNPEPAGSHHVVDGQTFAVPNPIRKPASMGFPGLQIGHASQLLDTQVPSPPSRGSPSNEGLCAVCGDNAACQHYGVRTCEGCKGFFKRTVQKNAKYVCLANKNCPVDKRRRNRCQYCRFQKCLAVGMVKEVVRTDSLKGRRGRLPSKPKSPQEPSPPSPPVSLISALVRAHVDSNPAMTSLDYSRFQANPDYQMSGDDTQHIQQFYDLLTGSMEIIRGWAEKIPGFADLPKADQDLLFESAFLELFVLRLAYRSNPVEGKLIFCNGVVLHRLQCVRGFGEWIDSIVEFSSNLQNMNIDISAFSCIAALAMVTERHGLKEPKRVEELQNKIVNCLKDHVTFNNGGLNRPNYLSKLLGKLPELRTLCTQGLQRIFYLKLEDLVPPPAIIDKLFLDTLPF
Sequence of Transcriptional activator Myb (Homo sapiens) (P10242 whole entry, looked up): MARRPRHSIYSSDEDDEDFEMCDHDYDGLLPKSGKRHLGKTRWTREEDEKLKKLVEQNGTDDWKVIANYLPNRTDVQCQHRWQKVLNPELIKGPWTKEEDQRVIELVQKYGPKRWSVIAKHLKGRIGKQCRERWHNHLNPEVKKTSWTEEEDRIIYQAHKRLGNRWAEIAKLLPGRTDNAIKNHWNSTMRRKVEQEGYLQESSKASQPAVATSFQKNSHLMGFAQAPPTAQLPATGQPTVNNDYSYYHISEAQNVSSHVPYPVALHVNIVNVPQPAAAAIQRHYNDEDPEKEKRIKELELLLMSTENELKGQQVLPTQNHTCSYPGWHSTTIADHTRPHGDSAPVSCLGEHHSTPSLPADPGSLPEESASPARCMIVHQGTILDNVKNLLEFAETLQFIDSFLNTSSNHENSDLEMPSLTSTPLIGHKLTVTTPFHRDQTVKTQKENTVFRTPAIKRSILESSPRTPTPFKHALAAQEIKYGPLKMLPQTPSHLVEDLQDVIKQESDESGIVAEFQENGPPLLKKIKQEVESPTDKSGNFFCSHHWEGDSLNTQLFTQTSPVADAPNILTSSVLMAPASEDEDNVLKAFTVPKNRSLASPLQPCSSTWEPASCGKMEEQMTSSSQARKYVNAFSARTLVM
Sequence of human Peroxisome Proliferator-activated Receptor alpha (PPARa), PPARA (gene 5465) (Q07869 whole entry, looked up, the tested form may be a part): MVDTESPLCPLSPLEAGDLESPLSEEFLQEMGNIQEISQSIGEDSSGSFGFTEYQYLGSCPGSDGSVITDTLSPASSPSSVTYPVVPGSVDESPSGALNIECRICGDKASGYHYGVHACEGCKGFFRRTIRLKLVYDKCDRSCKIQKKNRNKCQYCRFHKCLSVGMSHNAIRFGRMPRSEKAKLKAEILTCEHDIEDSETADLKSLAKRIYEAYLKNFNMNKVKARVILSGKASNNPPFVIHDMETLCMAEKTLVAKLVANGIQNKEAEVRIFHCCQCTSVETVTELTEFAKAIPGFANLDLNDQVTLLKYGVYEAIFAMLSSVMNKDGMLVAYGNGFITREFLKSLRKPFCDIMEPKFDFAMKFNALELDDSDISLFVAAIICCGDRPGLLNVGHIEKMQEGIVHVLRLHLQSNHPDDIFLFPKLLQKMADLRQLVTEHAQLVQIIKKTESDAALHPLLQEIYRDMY
Sequence of Nuclear respiratory factor 1 (Homo sapiens) (Q16656 whole entry, looked up): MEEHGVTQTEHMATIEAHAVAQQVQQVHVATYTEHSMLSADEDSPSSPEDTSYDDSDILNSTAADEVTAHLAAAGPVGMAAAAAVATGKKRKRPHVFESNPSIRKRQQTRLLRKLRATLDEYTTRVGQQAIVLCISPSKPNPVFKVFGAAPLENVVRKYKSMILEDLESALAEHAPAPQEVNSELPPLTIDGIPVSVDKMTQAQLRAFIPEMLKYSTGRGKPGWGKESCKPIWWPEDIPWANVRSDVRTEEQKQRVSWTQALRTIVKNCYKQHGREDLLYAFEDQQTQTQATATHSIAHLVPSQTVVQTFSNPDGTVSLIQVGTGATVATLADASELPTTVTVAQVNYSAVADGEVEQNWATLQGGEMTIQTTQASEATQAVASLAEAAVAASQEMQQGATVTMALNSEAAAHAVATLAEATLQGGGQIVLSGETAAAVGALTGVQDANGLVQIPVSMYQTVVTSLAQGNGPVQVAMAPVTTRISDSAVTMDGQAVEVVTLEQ
Sequence of Myc proto-oncogene protein (Homo sapiens) (P01106 whole entry, looked up, the tested form may be a part): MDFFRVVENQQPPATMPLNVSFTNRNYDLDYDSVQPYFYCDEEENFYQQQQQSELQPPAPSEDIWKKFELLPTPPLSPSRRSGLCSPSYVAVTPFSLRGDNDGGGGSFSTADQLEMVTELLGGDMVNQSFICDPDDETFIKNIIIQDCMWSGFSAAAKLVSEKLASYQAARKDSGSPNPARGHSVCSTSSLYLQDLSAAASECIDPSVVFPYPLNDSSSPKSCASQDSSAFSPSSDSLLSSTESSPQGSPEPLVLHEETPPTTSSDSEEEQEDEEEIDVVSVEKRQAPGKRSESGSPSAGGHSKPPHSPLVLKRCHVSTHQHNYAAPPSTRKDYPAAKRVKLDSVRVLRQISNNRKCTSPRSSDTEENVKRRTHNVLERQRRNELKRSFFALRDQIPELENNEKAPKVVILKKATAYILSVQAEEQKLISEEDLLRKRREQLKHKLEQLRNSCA
Sequence of Cellular tumor antigen p53 (Homo sapiens) (P04637 whole entry, looked up): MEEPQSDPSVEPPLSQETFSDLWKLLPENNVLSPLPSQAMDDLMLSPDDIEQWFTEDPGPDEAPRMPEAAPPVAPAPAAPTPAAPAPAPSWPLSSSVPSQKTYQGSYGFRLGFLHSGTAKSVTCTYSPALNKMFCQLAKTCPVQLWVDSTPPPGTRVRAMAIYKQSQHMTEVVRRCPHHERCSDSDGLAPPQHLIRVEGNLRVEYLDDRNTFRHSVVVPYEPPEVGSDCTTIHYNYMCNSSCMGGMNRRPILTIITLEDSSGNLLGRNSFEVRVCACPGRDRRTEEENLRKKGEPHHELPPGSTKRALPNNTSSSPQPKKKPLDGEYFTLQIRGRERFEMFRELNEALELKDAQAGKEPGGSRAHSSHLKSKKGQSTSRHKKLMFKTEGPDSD

CCOC(=O)c1nc(C(Cl)(Cl)Cl)n(-c2ccc(Cl)cc2Cl)n1
inactive: [3] | [4] | [5] | [6] | [8] | [10]
active: [1] 100 µM | [2] 66 µM | [7] 24.5 µM | [9] 26.8 µM

COC(O)c1ccccc1 (configuration not stated)
not listed: [2] | [5] | [13] | [14] | [15] | [16]
inactive: all other assays above

CC(C)c1c(C(=O)Nc2ccccc2)c(-c2ccccc2)c(-c2ccc(F)cc2)n1CC[C@@H](O)C[C@@H](O)CC(=O)O
inactive: [13] | [1] | [3] | [7] | [10] | [12]

CCCCCCCCCCCC(=O)NCCCN(C)C
inactive: [3] | [4] | [7] | [8] | [9] | [12]
active: [6] 17.1 µM | [10] 20.9 µM | [11] 20.2 µM

FC(F)=C(F)C(F)(F)C(F)(F)C(F)(F)C(F)F
not listed: [2] | [5] | [13] | [14] | [15] | [16]
inactive: all other assays above

COc1cc(OC)nc(NC(=O)NS(=O)(=O)Nc2ccccc2C(=O)N(C)C)n1
not listed: [1] | [5] | [13]
inactive: all other assays above

CCc1ccccc1O
inactive: [1] | [3] | [4] | [6] | [7] | [8] | [10]

O=C(C=C(O)C(F)(F)F)C(F)(F)F
inactive: [1] | [3] | [4] | [6] | [8] | [9] | [10] | [11]

O=C(O)c1cccc(C(=O)O)n1
inactive: [1] | [2] | [3] | [4] | [6] | [7] | [8] | [10] | [11]
